Only a selection was taken, and hits are over-represented in it overall.
GBA activity up: GBA activity enhancers in patient fibroblasts, primary screen, cell-based; L444P Gaucher fibroblasts, 4-MU-glucoside fluorescence, 3 days; activation, % at 10 µM; 30,000 compounds, 0.44% hits; in the data active = activation above about 65%;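 note: 0% = vehicle wells and 100% = positive control wells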
Target sequence (P04062 whole entry L483P): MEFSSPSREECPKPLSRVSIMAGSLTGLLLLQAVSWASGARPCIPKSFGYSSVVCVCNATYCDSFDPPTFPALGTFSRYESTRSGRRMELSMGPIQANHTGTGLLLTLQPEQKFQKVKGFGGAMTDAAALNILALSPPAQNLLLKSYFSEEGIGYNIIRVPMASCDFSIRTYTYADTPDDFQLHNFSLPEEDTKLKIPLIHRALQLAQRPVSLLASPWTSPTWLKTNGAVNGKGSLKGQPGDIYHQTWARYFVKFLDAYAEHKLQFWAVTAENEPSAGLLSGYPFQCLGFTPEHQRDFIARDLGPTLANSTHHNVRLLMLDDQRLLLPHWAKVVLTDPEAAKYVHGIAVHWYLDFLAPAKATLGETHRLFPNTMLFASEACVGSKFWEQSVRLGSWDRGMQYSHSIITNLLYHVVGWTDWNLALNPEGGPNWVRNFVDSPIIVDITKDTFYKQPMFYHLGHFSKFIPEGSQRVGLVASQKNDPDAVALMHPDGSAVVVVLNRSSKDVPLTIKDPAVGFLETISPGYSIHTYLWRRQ
Active calls of the source: *.

SMILES	GBA activity up
Cc1nonc1NC(=O)OCCN1CCOC1=O	88.4*
CC(C)CCn1nnnc1C(c1ccccc1)N1CCC(C(N)=O)CC1 (centres undefined)	87.0*
CCOc1ccccc1C1C(C(=O)Nc2ccccc2OC)=C(C)Nc2nnnn21 (centres undefined)	152.5*
COc1cccc(-n2c(SCC(=O)OC(C)C)nnc2-c2cccnc2)c1	-40.9
CC(=O)n1c2ccccc2c2c1c1ccccc1n2C	6.9
COC(=O)c1ccc2c(=O)n(CCCN3CCCC3=O)c(=S)[nH]c2c1	-7.4
O=C(NCc1ccc(F)cc1)C1CCC(=O)N1C1CCCCC1 (centres undefined)	-32.0
Cc1cc(C(=O)OCC(=O)N2CCN(c3ccccc3)CC2)c2ccccc2n1	-11.6
COC(=O)n1c(SC)nc2ccccc21	-10.4
COc1ccc(CCNC(=O)CN2C(=O)c3ccccc3S2(=O)=O)cc1	6.3
O=C(NCc1n[nH]c(=S)n1-c1ccccc1)c1ccco1	32.3
Cn1nc(-c2ccc(N3CCOCC3)c(NC(=O)COc3ccccc3)c2)c2ccccc2c1=O	-89.0
O=C(NCCCN1CCOCC1)c1ccc(CS(=O)(=O)Cc2ccc(Cl)cc2)o1	-10.1
Cc1cccc(NC(=O)CSc2ncnc3c2oc2ccccc23)c1	-9.8
CCc1nc(SCC(=O)Nc2ccc3c(c2)OCCO3)c2oc3ccccc3c2n1	-131.4
O=C(NCCCN1CCCC1=O)c1ccc2c(=O)n(Cc3ccco3)c(=S)[nH]c2c1	115.3*
COC(=O)c1ccc(COc2ncnc3c(Cl)cc(Cl)cc23)o1	-8.0
Cc1cc(C)n(-c2ccc(-n3ccnc3)nn2)n1	4.5
CCOC(=O)c1oc2cccc(OCC(O)CNC(C)C)c2c1C (centres undefined)	-95.3
c1ccn2c(CNc3ncnc4sccc34)nnc2c1	-9.8
Cc1cc(=O)oc2cc3c(cc12)OCCN3	13.6
O=C1Nc2ccccc2C(O)(C(=O)NC2CC2)N1c1ccc(Cl)c(Cl)c1 (centres undefined)	81.3*
CC(=O)N1CCc2cc(Br)cc(S(=O)(=O)NCCCN3CCC(C)CC3)c21	4.4
Cc1cccc(-c2c3c(=O)n(C)c(=O)n(C)c3c3c(C)cc(C)nn23)c1	-28.1
CSc1nsc(SC)c1NC(=O)OCC1CCCO1 (centres undefined)	-36.9
SMILES	GBA activity up
CC(=O)N1CCc2cc(Br)cc(S(=O)(=O)NCCCN3CCCC(C)C3)c21 (centres undefined)	2.9
CC(C)CCn1nnnc1C(c1ccccc1F)N1CCC(C(N)=O)CC1 (centres undefined)	17.9
Cc1nn(Cc2ccccc2)c2sc(C(=O)N3CCN(Cc4ccc5c(c4)OCO5)CC3)cc12	-10.8
COc1cc(C)c(N)cc1C(C)C	-13.5
O=C(CN(CCc1ccccc1)C(=O)CNS(=O)(=O)c1ccccc1)NCC1CCCO1 (centres undefined)	-6.9
COc1cc(OC)nc(NC(=O)CSc2nc3ccccc3[nH]2)n1	3.6
CCc1nc(SCC(=O)N2CCCc3ccccc32)c2c(=O)n(C)c(=O)n(C)c2n1	-11.2
COc1ccc(S(=O)(=O)N(CC(=O)NCC2CCCO2)c2ccccc2)cc1OC (centres undefined)	74.6*
Cc1cc(=O)oc2cc3c(cc12)OCCO3	-0.5
Cc1nc(SCC(=O)Nc2ccc3c(c2)OCCO3)c2oc3ccccc3c2n1	149.1*
Cn1c(Cc2ccccc2)nnc1SCC(=O)NC1CCCCC1	-2.1
CCc1ccc(NC(=O)CCNS(=O)(=O)c2cccc3nonc23)cc1	-52.1
COCCNC(=O)C(C)OC(=O)c1nsc(Cl)c1Cl (centres undefined)	-18.1
O=C1[C@H]2[C@@H](C(=O)N1c1cc(Cl)cc(Cl)c1)[C@]1(C(=O)Nc3ccccc31)N1CCC[C@@H]21	-6.2
CCc1cccc2c(C#N)cn(CC(=O)NCCOC)c12	1.1
CC(OC(=O)c1nsc(Cl)c1Cl)C(=O)NCc1cccs1 (centres undefined)	79.3*
Cn1c(=O)c2c(nc(CN3CCc4ccccc4C3)n2CC(=O)c2ccccc2)n(C)c1=O	8.7
CCCc1nc(SCC(N)=O)[nH]c(=O)c1CC	11.3
CC(=O)c1ccc2c(c1)Nc1ccccc1S2	70.8*
O=C1OCCC1Sc1nc(-c2ccccc2)cs1 (centres undefined)	-25.8
CC(C)Oc1cccc(C(=O)Nc2ccccc2N2CCOCC2)c1	65.2*
CCc1ccc(NC(=O)Cn2c(SC)nc3ccccc32)cc1	82.2*
O=C(O)c1ccc2c(c1)C(c1ccccc1)OC2=O (centres undefined)	78.3*
CCCn1c2ccccc2c2nnc(SCC(=O)OCC)nc21	-6.4
Cc1ccc(C)c(NC(=O)C2CC=CCC2C(=O)O)c1 (centres undefined)	12.8
SMILES	GBA activity up
CCOC(=O)N1CCC(NC(=O)CCC(=O)N2CC(C)Oc3ccc(Cl)cc32)CC1 (centres undefined)	-11.6
Cc1nc(CNS(=O)(=O)c2ccc3c(c2)OCCO3)cs1	5.4
COc1ccc(N(C(=O)Cn2nnc3ccccc32)C(C(=O)NCc2ccco2)c2ccc(C)o2)cc1 (centres undefined)	19.7
COc1cccc(S(=O)(=O)NCc2ccc(C(=O)NCC3CCCO3)cc2)c1 (centres undefined)	2.4
Cc1ccccc1CS(=O)(=O)Cc1ccc(C(=O)NCCCN2CCCC2=O)o1	13.4
COCCn1nnnc1CN(CCc1ccccc1)Cc1cc2ccc(C)cc2[nH]c1=O	-7.6
Cc1ccc(S(=O)(=O)c2cc3c(=O)n4ccccc4nc3n(CC3CCCO3)c2=N)cc1 (centres undefined)	-3.7
O=C(CSC1=NCCS1)Nc1ccnc2ccccc12	-29.4
CCOC(=O)c1c(C)n(C)c2ccc(OCC(O)Cn3nc(C)c(Br)c3C)cc12 (centres undefined)	-18.2
CCCC(=O)Nc1ccc(N2CCN(C(=O)c3cccs3)CC2)cc1	-0.3
Cc1cc(-c2ccccc2)n(-c2ccc(C(=O)N3CCN(c4ncccn4)CC3)cc2)n1	-112.5
C/C(=N\O)c1ccc2c3ccccc3n(C)c2c1	77.2*
CC(C)OC(=O)CSc1nnc(-c2cccnc2)n1N	67.3*
CCC1CCCCN1C(=O)Cn1c(=O)oc2ccccc21 (centres undefined)	0.2
CCOC(=O)C(CC)n1cnc2c(oc3ccccc32)c1=O (centres undefined)	-3.7
COc1ccc(C(C(=O)NC2CCCCC2)N2CCC3(CC2)OCCO3)cc1 (centres undefined)	0.3
CN=C1SC(CC(=O)Nc2sc(C)c(C)c2C(=O)OC)C(=O)N1C (centres undefined)	-13.6
CC(C)c1nnc(NC(=O)Cn2nc(-c3ccc4c(c3)OCCO4)ccc2=O)s1	-15.1
O=C(CN1C(=O)c2ccccc2S1(=O)=O)NCc1ccccn1	-13.4
COc1ccc(CCNC(=O)COC(=O)c2cnccn2)cc1	-13.0
COc1cc(NC(=O)c2ccc3c(=O)n(Cc4ccco4)c(=S)[nH]c3c2)cc(OC)c1OC	17.5
Cc1ccc(NC(=O)Cc2nc(CSc3nnc(-c4ccc5c(c4)OCO5)o3)cs2)cc1	4.2
COc1ccc2nc(S(=O)Cc3ncc(C)c(OC)c3C)[nH]c2c1 (centres undefined)	-18.9
CCOc1ccccc1-n1c(SCC(N)=O)nnc1-c1ccc(O)cc1	115.7*
Cc1cc(Cl)ccc1OC(C)C(=O)Nc1ccccc1N1CCOCC1 (centres undefined)	-28.1
Nc1nonc1-c1noc(CCCCCN2C(=O)c3ccccc3C2=O)n1	479.4*
Cc1ccc(N2C(=O)CSC2c2cccnc2)cc1F (centres undefined)	-26.8
O=C(Nc1ccccc1)c1ccc(S(=O)(=O)N2CCCC2)cc1	3.8
Cc1ccccc1N1CCN(c2ncnc3c2cnn3Cc2ccc(Cl)cc2)CC1	-4.1

Screening results (PubChem BioAssay)
